Experimental data taken from PubChem BioAssay (NCATS).
Inconclusive results are not listed. The source made the active and inactive calls. The call rests on the fitted dose curve; in most records, active means well fitted cell-killing curve with a large enough effect; inconclusive means small, poorly fitted or top-dose-only effect; inactive means flat fitted curve, though single readings scatter.
Further: nearly all actives have a fitted effect of over 35% in size.
Potency means the concentration at half of the fitted maximal effect.

Assay: Quantitative highthroughput screen to assess conditional lethalithy of P12 Ichikawa cells grown in RPMI1640 with dialyzed fetal bovine serum (RPMI+ds) (AID 1963880);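 on viability: 100% = DMSO wells and 0% = empty wells on each plate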
Conditions: ATP luminescence, 48 h; Potency: P12-Ichikawa viability; series mostly up to 45.8 µM; viability: at the top concentration
Method in brief: (§1)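 Each medium arm—HPLM with 10% dialyzed FBS, or RPMI1640 with 5 mM glucose and 10% untreated or dialyzed FBS—was screened against an 11-point, 3-fold compound titration for 48 h at 37 °C, with CellTiter-Glo luminescence as endpoint.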
For CC(=Cc1ccccc1)C=C1SC(=S)N(CC(=O)O)C1=O, the “viability” value was 108% (inactive). In the case of C[C@]12CC[C@@H]3c4ccc(O)cc4CC[C@H]3[C@H]1[C@@H](O)[C@@H](O)[C@H]2O, the “viability” value was 113% (inactive). For C[C@@]12C[C@@]3(O)O[C@@H](O1)[C@]1(COC(=O)c4ccccc4)[C@@H]3C[C@@]12O[C@@H]1O[C@H](CO)[C@@H](O)[C@H](O)[C@@H]1O, the “viability” value was 94.7% (inactive). With CC(=O)NCCC(=O)N[C@@H](CCC(N)=O)C(=O)N[C@@H](CO)C(=O)N[C@@H](CCC(N)=O)C(=O)N[C@@H](CCC(N)=O)C(=O)N[C@H](C(=O)N[C@@H](Cc1ccccc1)C(=O)N[C@]1(C)CCCCCCC=CCCC[C@@](C)(C(=O)N[C@@H](CCC(N)=O)C(=O)N[C@@H](CC(N)=O)C(N)=O)NC(=O)[C@H](CC(C)C)NC(=O)[C@H](CC(C)C)NC(=O)[C@@H](CCCNC(=N)N)NC(=O)[C@H](Cc2c[nH]c3ccccc23)NC(=O)[C@H](CC(C)C)NC(=O)[C@H](CC(N)=O)NC1=O)[C@H](C)O the “viability” value was 85.2% (inactive). For COC1CCC(N(C(=O)C2CCC(C)CC2)c2cc(C3=CCCCC3)sc2C(=O)O)CC1 (configuration not stated), the Potency was 14.8 µM (active). In the case of O=c1c(-c2ccc(O)cc2)coc2cc(O[C@@H]3O[C@H](CO)[C@H](O)[C@H](O)[C@H]3O)ccc12, the “viability” value was 109% (inactive). In the case of CC(C)(N)C(=O)N[C@H](COCc1ccccc1)C(=O)N1CCC2(CC1)CN(S(C)(=O)=O)c1ccccc12, the Potency was 23.5 µM (active). For COc1ccc(-c2oc3c(CC=C(C)C)c(OC4O[C@H](CO)[C@@H](O)[C@H](O)[C@@H]4O)cc(O)c3c(=O)c2OC2O[C@@H](C)[C@H](O)[C@@H](O)[C@@H]2O)cc1 (some centres not stated), the “viability” value was 82.5% (inactive). With N#Cc1ccc(NC(=O)Nc2ccccc2Br)c2n[nH]nc12 the “viability” value was 82.1% (inactive). With S=c1nc[nH]c2nc[nH]c12 the Potency was 0.743 µM (active). For CC(=O)N[C@H]1[C@@H]([C@H](O)[C@H](O)CO)OC(C(=O)O)=C[C@@H]1N=C(N)N, the “viability” value was 91.7% (inactive). With O=C(C=Cc1ccc(O)cc1)c1ccc(O)cc1O the Potency was 13.2 µM (active). For COc1ccc(-c2c(-c3ccc(O)cc3O)n[nH]c2C)cc1, the “viability” value was 82.3% [at 92.2 µM] (inactive). In the case of COc1ccc(-c2coc3cc(O)cc(O)c3c2=O)cc1, the “viability” value was 77.8% (inactive). With CN1CCN(C2=Nc3cc(Cl)ccc3Nc3ccccc32)CC1 the “viability” value was 86.6% (inactive). In the case of N=C1SC(=Cc2ccc(-c3ccc4c(c3)C(=O)NC4=O)o2)C(=O)N1c1ccc(Br)cc1, the “viability” value was 86.8% (inactive). With NS(=O)(=O)c1ccc(NC2=CC(=O)c3ccccc3C2=O)cc1 the “viability” value was 88.5% (inactive). In the case of CC=CCC=CCCC(=O)[C@H]1O[C@@H]1C(N)=O, the “viability” value was 79.5% (inactive). In the case of CC1(C)[C@H]2CC[C@]3(C)[C@@H](C(=O)C=C4[C@@H]5C[C@@](C)(C(=O)O)CC[C@]5(C)CC[C@]43C)[C@@]2(C)CC[C@@H]1O, the “viability” value was 100% (inactive). For O=c1[nH]c(=O)n([C@H]2C[C@@H](O)[C@@H](CO)O2)cc1C=CBr, the “viability” value was 90.5% (inactive). For O=C1c2ccccc2-c2n[nH]c3cccc1c23, the Potency was 16.6 µM (active). In the case of C[C@H](NCc1ccc2c(c1)nc(NC(=O)c1ccc(-c3cn[nH]c3)s1)n2CCc1ccccc1)C(C)(C)C, the Potency was 11.8 µM (active). In the case of CC(=O)O[C@]1(C(C)=O)CC[C@@H]2[C@@H]3C[C@H](C)C4=CC(=O)CC[C@]4(C)[C@H]3CC[C@@]21C, the “viability” value was 92.6% (inactive).

Assay: Quantitative highthroughput screen to assess conditional lethalithy of P12 Ichikawa cells grown in RPMI1640 with untreated serum (RPMI+s) (AID 1963881);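 on viability: 100% = DMSO wells and 0% = empty wells without cells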
Conditions: ATP luminescence, 48 h; Potency: viability; series mostly up to 45.8 µM; viability: at the top concentration
Method in brief: as §1
In the case of CC(=Cc1ccccc1)C=C1SC(=S)N(CC(=O)O)C1=O, the “viability” value was 103% (inactive). In the case of CC(=O)N1CCN(c2ccc(OCc3nn(C)c(C)c3-c3cccc4c(CCCOc5cccc6ccccc56)c(C(=O)O)n(Cc5cccnc5)c34)cc2)CC1, the Potency was 10.5 µM (active). For COc1ccc(Nc2nccc(NCCO)n2)cc1, the “viability” value was 101% (inactive). For C[C@]12CC[C@@H]3c4ccc(O)cc4CC[C@H]3[C@H]1[C@@H](O)[C@@H](O)[C@H]2O, the “viability” value was 93% (inactive). For C[C@@]12C[C@@]3(O)O[C@@H](O1)[C@]1(COC(=O)c4ccccc4)[C@@H]3C[C@@]12O[C@@H]1O[C@H](CO)[C@@H](O)[C@H](O)[C@@H]1O, the “viability” value was 94% (inactive). For CC(=O)NCCC(=O)N[C@@H](CCC(N)=O)C(=O)N[C@@H](CO)C(=O)N[C@@H](CCC(N)=O)C(=O)N[C@@H](CCC(N)=O)C(=O)N[C@H](C(=O)N[C@@H](Cc1ccccc1)C(=O)N[C@]1(C)CCCCCCC=CCCC[C@@](C)(C(=O)N[C@@H](CCC(N)=O)C(=O)N[C@@H](CC(N)=O)C(N)=O)NC(=O)[C@H](CC(C)C)NC(=O)[C@H](CC(C)C)NC(=O)[C@@H](CCCNC(=N)N)NC(=O)[C@H](Cc2c[nH]c3ccccc23)NC(=O)[C@H](CC(C)C)NC(=O)[C@H](CC(N)=O)NC1=O)[C@H](C)O, the “viability” value was 104% (inactive). With O=c1c(-c2ccc(O)cc2)coc2cc(O)cc(O)c12 the “viability” value was 78.1% (inactive). With CCCCN1CCC(CNC(=O)c2c3n(c4ccccc24)CCCO3)CC1 the Potency was 16.6 µM (active). With CC(=O)N[C@@H]1[C@H](O[C@@H]2c3ccc(c(Cl)c3)Oc3cc4cc(c3O[C@H]3O[C@H](CO)[C@@H](O)[C@H](O)[C@H]3NC(=O)CCCCCCCC(C)C)Oc3ccc(cc3Cl)C[C@H]3NC(=O)[C@H](N)c5ccc(O)c(c5)Oc5cc(O)cc(c5)[C@H](NC3=O)C(=O)N[C@H]4C(=O)N[C@H]3C(=O)N[C@@H]2C(=O)N[C@@H](C(=O)O)c2cc(O)cc(O[C@H]4O[C@H](CO)[C@@H](O)[C@H](O)[C@H]4O)c2-c2cc3ccc2O)O[C@H](CO)[C@@H](O)[C@@H]1O the “viability” value was 100% (inactive). With NCc1c[nH]c(=S)n1[C@H]1CCc2c(F)cc(F)cc2C1 the “viability” value was 80.9% (inactive). For O=c1c(-c2ccc(O)cc2)coc2cc(O[C@@H]3O[C@H](CO)[C@H](O)[C@H](O)[C@H]3O)ccc12, the “viability” value was 106% (inactive). With CC(C)(N)C(=O)N[C@H](COCc1ccccc1)C(=O)N1CCC2(CC1)CN(S(C)(=O)=O)c1ccccc12 the Potency was 26.4 µM (active). With CCOC(=O)O[C@]1(C(=O)OCCl)CC[C@@H]2[C@H]3CCC4=CC(=O)C=C[C@]4(C)[C@@H]3[C@@H](O)C[C@@]21C the “viability” value was 88.9% (inactive). With O=C(c1ccc(C=Cc2n[nH]c3ccccc23)cc1)N1CCNCC1 the Potency was 0.935 µM (active). In the case of N#Cc1ccc(NC(=O)Nc2ccccc2Br)c2n[nH]nc12, the “viability” value was 96% (inactive). In the case of Cc1c(-c2cccc3c(CCCOc4cccc5ccccc45)c(C(=O)O)n(Cc4cccnc4)c23)c(COc2ccc(N3CCN([S+](=O)([O-])N(C)C)CC3)cc2)nn1C, the “viability” value was 88.9% (inactive). With O=C(C=Cc1ccc(O)cc1)c1ccc(O)cc1O the Potency was 16.6 µM (active). In the case of COC1CCC(C(=O)c2ccc3nc4c(cc3c2)CCCO4)CC1 (configuration not stated), the “viability” value was 76.3% (inactive). For COc1ccc(-c2coc3cc(O)cc(O)c3c2=O)cc1, the “viability” value was 100% (inactive). With CN1CCN(C2=Nc3cc(Cl)ccc3Nc3ccccc32)CC1 the “viability” value was 93.3% (inactive). In the case of Cc1cccc(N(C)C(=S)Oc2ccc3ccccc3c2)c1, the “viability” value was 88.4% (inactive). For CC(C)(C(=O)NCC(F)(F)C(F)(F)F)C(=O)N[C@@H]1C(=O)Nc2ccccc2-c2ccccc21, the Potency was 2.96 µM (active). In the case of NS(=O)(=O)c1ccc(NC2=CC(=O)c3ccccc3C2=O)cc1, the “viability” value was 84% (inactive). For CC=CCC=CCCC(=O)[C@H]1O[C@@H]1C(N)=O, the “viability” value was 83.1% (inactive). With CC1(C)[C@H]2CC[C@]3(C)[C@@H](C(=O)C=C4[C@@H]5C[C@@](C)(C(=O)O)CC[C@]5(C)CC[C@]43C)[C@@]2(C)CC[C@@H]1O the “viability” value was 109% (inactive). With O=c1[nH]c(=O)n([C@H]2C[C@@H](O)[C@@H](CO)O2)cc1C=CBr the “viability” value was 96.3% (inactive). For Cc1c(C)c2c(c(C)c1O)CCC(C)(COc1ccc(CC3SC(=O)NC3=O)cc1)O2 (configuration not stated), the “viability” value was 83.1% (inactive). With O=C1c2ccccc2-c2n[nH]c3cccc1c23 the Potency was 16.6 µM (active). In the case of O=C1c2c(O)cc(O)cc2O[C@H](c2cc(O)c(O)c(O)c2)[C@H]1O, the “viability” value was 79.6% (inactive).
